108 sequences from PubChem BioAssay AID1508600 (Functional Genomics Laboratory (NCATS/FGL), 2020) can be followed below.

Screen size: about 53,000 sequences; about 3,700 (7%) were called active. This excerpt belongs to a sample that is enriched for actives. Values without a mark were called inactive.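 The calls were made as follows: active = gene knockdowns whose robust z-score for IL-1 alpha signal is at least 2 or at most -2, so actives lie on both sides; inactive = the rest.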

This experiment in a line: Components of the Cytosolic LPS Sensing Pathway: Gene Identification via Genome-wide siRNA Screen. The settings on record: RAW264.7 macrophages, IL-1a HTRF, actives lie on both sides, screened at 100 nM (by protocol), cells primed 5 h with Pam3CSK4 first. From the text:
Non-canonical inflammasome activation by cytosolic LPS is a critical component of the host response to Gram-negative bacterial infection, however we lack a comprehensive understanding of the cellular processes that control this pathway. Here we describe a genome-wide siRNA screen to identify genes regulating the mouse macrophage IL-1 alpha response to cytosolic LPS.
RAW264.7 cells were maintained in complete DMEM media, comprising DMEM with 4.5 g/L glucose, 10% FBS (Gemini Bio-Products, West Sacramento, CA), 2 mM Glutamine (Lonza) and 20 mM HEPES (Lonza), hereafter complete DMEM.
The RNAi screen was conducted in 384-well format using the Ambion Silencer Mouse Genome siRNA Library (#4391425), which consists of three unique, nonoverlapping, nonpooled siRNAs for each of 17,000 gene targets. siRNA reagents ([…]) were stamped into 384-well white flat-bottom microplates (Corning, 3570) using a Velocity11 VPrep liquid handling system (Agilent) integrated into a BioCel robotic platform (Agilent) in columns 1-22, leaving columns 23-24 empty for negative (Ambion, Negative control #1) and positive (mouse Casp4) controls, respectively. The median value of each plate's negative control column was used to normalize sample wells, and the positive control was used to assess transfection efficiency and assay performance.
Lipofectamine RNAiMAX Transfection Reagent ([…]; Invitrogen) was added in […] serum-free, antibiotic-free media to plate wells using a Thermo Scientific Matrix WellMate and Microplate Stacker. Plates were incubated for 45 min at room temperature to allow for the sufficient formation of siRNA-lipid complexes. Cells were seeded at a density of 1x10^4 cells per well in 20 microL media containing 20% (vol/vol) FBS without antibiotics. The final concentration of siRNA in each well was 100 nM. Cells were cultured for 48h at 37 degrees C in 5% CO2 before addition of […] of TLR ligand Pam3CSK4 for 5 hours. The medium was then removed, replaced with […] growth media and cell were transfected with […] of LipidA and TransIT-TKO (Mirus) for 24 hour. At the end of the LipidA treatment, […] of supernatant was transferred to a 384 Greiner Bio-one non-binding low volume plate and […] of IL-1a HTRF reagent (Cisbio, 62MIL1APEH) was added and incubated at room temperature overnight. The plates were read on an EnVision plate reader (PerkinElmer). Cell viability was measured by adding 20ul Cell Titer Glo to the original plate and running a luminescence read on the EnVision. The quantified IL-1a signal for each siRNA gene-targeted well was divided by the median of the negative control wells and multiplied by 100 to achieve a negative control normalized value for each well/siRNA. This normalized value was then used to generate a robust z-score by first taking the log of each value and then by subtracting the median and dividing by the […].
(In TR-FRET formats the signal depends on donor and acceptor labels being close together.)
In the case of GGAAUUGACUUUAAGACAATT against Boll, the z-score is -0.413.

In the case of GGAGGAAGAACUGUCUUUGTT against Wasf1, the z-score is 0.221.

On to GGACUACGAAUACCCAUCGTT against Cck, for which the z-score is -0.42.

As to CGGGCUCUUGUAGAUUUCATT against Ccdc86, the z-score is 3.22 (active).

With GCCCAAGGUAACAACAAGCTT against Rtn4r, the z-score is 1.28.

Consider GGCUCCUGUGCAUAUCUAATT against Olfr116, for which the z-score was -0.449.

For CGAUCUUCCAAACCCUCUUTT against Dhh, the z-score is 2.54 (active).

Consider GCAGUUGACCACAGAAAAUTT against BC061237, for which the z-score was -1.35.

With GCAUUAAAGUAGAAGGUCUTT against Snx31, the z-score was 0.812.

As for GGCUAAUCACCAAUUUCUUTT against Derl2, the z-score is -1.19.

Consider GGAGGACAUGGACACAGUCTT against Slc39a7, for which the z-score is -0.805.

As for GCUACUCUUUGUCUCAUGUTT against Hexb, the z-score was -0.826.

As to GGUGGAAUAUAUUGAGUAUTT against Fam199x, the z-score was 0.251.

Take GUGCCUCUCAUCACUAUCUTT against Olfr571: the z-score is 0.501.

With UGCGGUUGAAUUCUCCCAUTT against Fbll1, the z-score is -0.525.

Take GCAGAUCAGUUGGUACAAGTT against Acss3: the z-score is 0.0616.

As for GGAGAUUGACAUUAGCAACTT against Rps6ka2, the z-score is 3.02 (active).

GGCAGUAGUGAACAGAGACTT against Krt222: the z-score is -0.199.

Consider GGCAUCCACCCUAAGGUCATT against Keap1, for which the z-score is 1.03.

Regarding GGACGCAGACAGGACAAAATT against Parp2, the z-score is 2.16 (active).

Take GGUGGUUACCAUAGCUGGUTT against Arid2: the z-score was 1.67.

Turning to GCAAACCUUCGGUCUUGCCTT against Cd5l, the z-score was -0.364.

In the case of GGGUGCAUUUUAAAUACUATT against Spred2, the z-score is 0.73.

As to CCAUGGGAUAUGAUUUACATT against Phf11a, the z-score was 3.49 (active).

In the case of UGUUCCUAGGUCAGCUACUTT against Olfr1200, the z-score was -1.54.

GCAAGUAGUUAGCUCAGGGTT against Gabpb1: the z-score was -0.752.

GGAAAAGUAUUGGUAGACGTT against Steap4: the z-score was -1.73.

For GCACAGUUAGCAUUGCUCCTT against Hoxc10, the z-score is -1.48.

Consider CGCAACAGAUAGUAAAUAUTT against Ufsp2, for which the z-score was -1.21.

Turning to CCAAGAAAUUGCACUGGGATT against A130050O07Rik, the z-score was 0.781.

As for GCACGAGGAUGUGAUAUUCTT against Txndc2, the z-score was -0.65.

For the sequence GGCUAUGGAGUUCACCACATT against Krtap5-5, the z-score is -2.66 (active).

With GGCACUGCCAUUAACAAAATT against Nrip1, the z-score is 0.0122.

On to GGCAAUGAGUUCUGGAGUGTT against Capn8, for which the z-score was -0.928.

As to GGAGACGAAUCCUUUCAGUTT against Mis12, the z-score was 0.476.

For the sequence GGCUAUGCAAGUGGAGAGCTT against Nfat5, the z-score is -0.311.

In the case of GCCACAAUGUCCAAAAUUATT against Rab6a, the z-score was -0.271.

For CCAUUGACUUACUUCUAAGTT against Gimap6, the z-score was 0.58.

Regarding GGCAUUGAACAAGAAAGAATT against Mef2c, the z-score is -0.94.

In the case of GCCUCCAGAACUCACUGCATT against Hes3, the z-score is -2.04 (active).

In the case of GGAUUUUUGCACUCAGUAATT against Olfr1256, the z-score is 1.26.

In the case of GGCUAUAGCAGCACAUUGGTT against Ylpm1, the z-score is 2.57 (active).

Consider GGGAAGAGAGACGAAAAAATT against Nufip1, for which the z-score is 1.13.

For GACCUGAAUAAAGACUGUCTT against Cort, the z-score is 0.697.

Take GGAAUUGAGGUGAUGGAUATT against Sfxn4: the z-score is -0.144.

Regarding CUUAGUGCUCUGGGAGCAGTT against Ms4a5, the z-score was 0.487.

For the sequence CGAGCUUUCUUCGUACACCTT against Dvl2, the z-score is -1.74.

On to GGAACCACUGCUAGCCAGATT against Serpinb6a, for which the z-score is 0.491.

For the sequence CUUCUUGGUGGGUCUGACUTT against Taar7e, the z-score is -2.63 (active).

For the sequence AGACCUUGAGAACAUUCUUTT against Nkx2-6, the z-score is 0.925.

For the sequence GGAACCUCUCAGAUUUUCATT against Zfp599, the z-score is 0.828.

Consider GGAAGAACUCAAGAGGGAATT against Plpp2, for which the z-score is -0.775.

With GGCAUGUCUUAAUUUCAUUTT against Shisa2, the z-score was 0.333.

With GCUCAUCCAUUACGAGUUGTT against Dusp18, the z-score is 0.878.

Take CCCAGGUCCUACCUUCUUUTT against Ppcdc: the z-score was -2.1 (active).

As to GCCGGCCAGAAUAUACAUUTT against Fndc10, the z-score was 0.415.

With CCGCCUCGUACAUGAUAUUTT against Mrgpra2b, the z-score was 0.653.

Consider GGUCAAUAUUCUUAUGUCCTT against S1pr3, for which the z-score was 0.245.

Regarding GGAAGAGUGACCUUAAGUCTT against Arhgap30, the z-score was 2.29 (active).

For the sequence GGCCUUGAUUCAAUUCAACTT against Tgm6, the z-score is 0.812.

With GGAAUCUUUAUCCACAUUCTT against Chst15, the z-score is 0.943.

Turning to GGUAUGGAAGACAAAACCUTT against Nlrp1a, the z-score is 0.61.

With GGAACAAGAAGAAGAAAAATT against Slco3a1, the z-score was -1.03.

Consider GGCUGAUGGAAAUCCUUAATT against Ctif, for which the z-score was 0.0158.

Turning to GGUUCAGCUGGUCCUAUCUTT against Olfr1099, the z-score is -2.07 (active).

As to GGGUGUUGUGUCCUCUCAATT against Gckr, the z-score is 0.0744.

With GGCGAACACUGUCAUGAAUTT against Spin4, the z-score was 3.37 (active).

Take GGGAGACCGGCAAAAAAAATT against Pde1b: the z-score is 0.999.

With GCAACCAUCGUAGCAGAUCTT against Aaas, the z-score is 1.54.

Turning to GGCCUUUGCAUGCAAUAGUTT against Zfp119b, the z-score is 0.0596.

As to GGAAAAAGCUCAAAGGCGATT against Gap43, the z-score was -0.216.

For the sequence GGAAAUAAAUGGCAGCAUGTT against H2-T3, the z-score is 1.47.

Regarding GCCCUGAAGCCUAUAAUCATT against Nhlrc1, the z-score is 2.34 (active).

For GCCUUGGUACCAUAAUGCATT against Synm, the z-score was 0.224.

Take GCUGUGGAACUUAUGUUUUTT against Faxc: the z-score was -0.518.

As for GGGAGUUAUUUAAGAUUCUTT against Has1, the z-score is 0.0567.

For the sequence GGCCACAGAGCCAAAGAUUTT against Cdca7, the z-score is 0.808.

Turning to GCCGAUUCAAUACUGUGACTT against Rnf149, the z-score is -0.649.

Regarding “GGCCUACAUUUUAAUUCAGTT against Tmem132c”, the z-score was -0.167.

In the case of GCACAAUUGGAAUUGUACATT against Ubqln2, the z-score is -2.18 (active).

With CCAGUUCUUAACAUUGUGUTT against Syap1, the z-score is -1.13.

Regarding GAAGAUUAUCCAUUGCCCGTT against Lce1h, the z-score was 0.689.

Consider GGAAAAAGCCAAUUAUGUCTT against Fbxl2, for which the z-score was -0.954.

Take GGAAUUCAUGAACUACUAUTT against Capsl: the z-score is -2.07 (active).

With GGGAUAGUGUAAGUUAGUUTT against Dppa4, the z-score was -0.0875.

On to GGCAAGAAAUUCUUCAGCATT against St8sia3, for which the z-score was -1.38.

Take GGCAUGACAUGUAGAUGGCTT against Aldh3b3: the z-score was 2.17 (active).

As for GGAAGCAGAAUUGUAAAGATT against Hrk, the z-score is -1.09.

In the case of GGUGUUGUCAGAAGUUUAATT against Slc22a13b, the z-score is 1.8.

With GCCAGUGUGACAUUUGGUATT against Eed, the z-score is 0.651.

Regarding CCUGGUAAUCACAAUUUCGTT against Tor1b, the z-score is -0.655.

With GCAAGUGAGUUAGCAGUCATT against Atp2c1, the z-score is -2.23 (active).

For the sequence GGAAAGAUGUGGUCCAGCUTT against Sirt3, the z-score was 0.373.

On to GGAAGACAUAAUAAUAGAGTT against Rad17, for which the z-score is -1.39.

As to GCAAGUCCAUUCUUUUUCATT against Tmprss11g, the z-score is -0.643.

For the sequence GGUCGCUACAAGAUGACUUTT against Hapln4, the z-score was 0.289.

GGAAAGCAGACAUCGACCUTT against Rps18: the z-score was -0.848.

With GCAUUUGGGCAACGAGAUGTT against Nr5a1, the z-score was -1.3.

In the case of GGACUUGAUCCCAAAGCUGTT against Mrpl17, the z-score was -1.21.

Consider GGAAAACGAGUCAAACUCATT against Lnx2, for which the z-score is 3.4 (active).

For the sequence GCGGACAUGAGUUUGAAUGTT against Bnipl, the z-score is -0.858.

As for GGGCCAACUCAAAACAAAATT against Wdr37, the z-score was -0.74.

For the sequence GGUCAUGCUGAUCAGCGACTT against Itfg2, the z-score was -0.564.

On to GCUGUGCAAGGUGAGGAAATT against Rps4l, for which the z-score was 1.25.

For the sequence GCAACCUGUCAUUUUGUGATT against Olfr1134, the z-score is -1.74.

Consider CCAUUUACCUCAUAGGACCTT against Crb3, for which the z-score is -0.239.

Turning to GGUCAGCAUCACCUACGAUTT against Prss8, the z-score was -0.688.

Turning to GGUAAACUUGACAAUAGGATT against Zc3h14, the z-score was -0.512.
